# Source: PubChem BioAssay
# Inconclusive results are not listed. Calls of active or inactive are those of the source.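 The calls were made as follows, unless noted: active = normalized viability below 100% at a tested concentration; inactive = the rest.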
# Experiments:
# [1] = drug combination growth inhibition, ovarian cancer – cell-based, oncology-focused library, rucaparib conditional, profiling panel (AID 1508598); settings: patient-derived ovarian cancer cells, CellTiter-Glo viability, 144 h, stronger effect = lower value
# [2] = viability loss in pontine glioma line – cell-based, SU-DIPG-XVII, MIPE5.0, CellTiter-Glo, qHTS, dose response (AID 1347060; cut-off not given, nearly all actives have AC50 up to about 26 µM;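 also: cells exposed to compound for 48 hours before viability readout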); settings: CellTiter-Glo ATP luminescence
# [3] = viability loss in pontine glioma line – cell-based, SU-DIPG-XIII, MIPE4.0, CellTiter-Glo, qHTS, dose response (AID 1347061; cut-off not given, nearly all actives have AC50 up to about 37 µM;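 also: cells exposed to compound for 48 hours before readout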); settings: CellTiter-Glo ATP luminescence
# [4] = viability loss in pontine glioma line – cell-based, JHH-DIPG-1, MIPE4.0, CellTiter-Glo, qHTS, dose response (AID 1347062; cut-off not given, nearly all actives have AC50 up to about 27 µM;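 also: cells exposed to compound for two days before readout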); settings: JHH-DIPG-1 viability, CellTiter-Glo ATP luminescence
# [5] = viability loss in pontine glioma line – cell-based, SU-DIPG-IV, MIPE4.0, CellTiter-Glo, qHTS, dose response (AID 1347063; cut-off not given, nearly all actives have AC50 up to about 30 µM;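 also: compound exposure lasted 48 hours before the viability readout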); settings: CellTiter-Glo ATP luminescence
# [6] = viability loss in pontine glioma line – cell-based, SU-DIPG-XIII, MIPE5.0, CellTiter-Glo, qHTS, dose response (AID 1347064; cut-off not given, nearly all actives have AC50 up to about 23 µM;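 also: cells exposed to compound for 48 hours before the viability read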); settings: CellTiter-Glo ATP luminescence
# [7] = viability loss in pontine glioma line – cell-based, SU-DIPG-XXV, MIPE5.0, CellTiter-Glo, qHTS, dose response (AID 1347065; cut-off not given, nearly all actives have AC50 up to about 26 µM;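 also: cells exposed to compound for 48 hours before ATP readout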); settings: CellTiter-Glo ATP luminescence
# [8] = growth inhibition of DIPG cells – cell-based, MIPE4.0 library, CellTiter-Glo luminescence, qHTS (AID 1347066; cut-off not given, nearly all actives have AC50 up to about 30 µM;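 also: cells exposed to compound for 48 hours before readout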); settings: SU-DIPG-VI viability, CellTiter-Glo ATP luminescence
# [9] = JHH-DIPG-1 glioma cell viability, MIPE5.0 library, CellTiter-Glo luminescence, qHTS (AID 1347067; cut-off not given, nearly all actives have AC50 up to about 26 µM;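 also: cells exposed to compound for 48 hours before readout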); settings: JHH-DIPG-1 glioma viability, CellTiter-Glo ATP luminescence
# [10] = growth inhibition of DIPG cells – cell-based, MIPE5.0 library, qHTS (AID 1347068; cut-off not given, nearly all actives have IC50 up to about 30 µM;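 as to IC50: cells exposed to compound for 48 hours before viability readout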); settings: SU-DIPG-XXV viability
# [11] = viability loss with induced miR-34 in A549 – imaging, A549 dox-inducible miR-34, nuclei and caspase counts, primary screen (AID 1347080;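 active = compounds whose cell count with miR-34 switched on is under 0.7 times the count with it off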); settings: A549 miR-34 inducible, Hoechst nuclei count, 48 h
# [12] = compounds altering HSF1 focus formation in cells – imaging, Selleck Cancer Library (AID 1347162; in the data active = plate-normalised HSF1 focus index below about 0.46); settings: human cells, HSF1 nuclear foci imaging, at 10 µM; SSMD: measured here: HSF1 foci SSMD mean; cell count: measured here: cell number; plate-normalised HSF1 focus index: stronger effect = lower value
# [13] = MELAS cybrid and Rieske KO viability enhancers – cell-based, MELAS cybrids, Rieske KO mouse fibroblasts, CellTiter-Glo, primary screen (AID 1508586;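 active = mean z-score across replicates of 1.96 or higher in either the MELAS or the Rieske mutant cell line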;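 also: z relative to plate mean and SD of compound and empty wells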); settings: low glucose
# [14] = at 0.0781 µM, OCI-P5x cells, with rucaparib 20 µM, 100% = cells with rucaparib alone
# [15] = at 0.0781 µM, OCI-P5x cells, without rucaparib
# [16] = at 0.313 µM, OCI-C5x cells, with rucaparib 10 µM, 100% = cells with rucaparib alone
# [17] = at 0.313 µM, OCI-C5x cells, without rucaparib
# [18] = at 0.313 µM, OCI-P5x cells, with rucaparib 20 µM, 100% = cells with rucaparib alone
# [19] = at 0.313 µM, OCI-P5x cells, without rucaparib
# [20] = at 1.25 µM, OCI-C5x cells, with rucaparib 10 µM, 100% = cells with rucaparib alone
# [21] = at 1.25 µM, OCI-C5x cells, without rucaparib
# [22] = at 1.25 µM, OCI-P5x cells, with rucaparib 20 µM, 100% = cells with rucaparib alone
# [23] = at 1.25 µM, OCI-P5x cells, without rucaparib
# [24] = at 5 µM, OCI-C5x cells, with rucaparib 10 µM, 100% = cells with rucaparib alone
# [25] = at 5 µM, OCI-C5x cells, without rucaparib
# [26] = at 5 µM, OCI-P5x cells, with rucaparib 20 µM, 100% = cells with rucaparib alone
# [27] = at 5 µM, OCI-P5x cells, without rucaparib
# [28] = at 0.000305 µM, OCI-C5x cells, with rucaparib 10 µM, 100% = cells with rucaparib alone
# [29] = at 0.000305 µM, OCI-C5x cells, without rucaparib
# [30] = at 0.000305 µM, OCI-P5x cells, with rucaparib 20 µM, 100% = cells with rucaparib alone
# [31] = at 0.000305 µM, OCI-P5x cells, without rucaparib
# [32] = at 0.00122 µM, OCI-C5x cells, with rucaparib 10 µM, 100% = cells with rucaparib alone
# [33] = at 0.00122 µM, OCI-C5x cells, without rucaparib
# [34] = at 0.00122 µM, OCI-P5x cells, with rucaparib 20 µM, 100% = cells with rucaparib alone
# [35] = at 0.00122 µM, OCI-P5x cells, without rucaparib
# [36] = at 0.00488 µM, OCI-C5x cells, with rucaparib 10 µM, 100% = cells with rucaparib alone
# [37] = at 0.00488 µM, OCI-C5x cells, without rucaparib
# [38] = at 0.00488 µM, OCI-P5x cells, with rucaparib 20 µM, 100% = cells with rucaparib alone
# [39] = at 0.00488 µM, OCI-P5x cells, without rucaparib
# [40] = at 0.0195 µM, OCI-C5x cells, with rucaparib 10 µM, 100% = cells with rucaparib alone
# [41] = at 0.0195 µM, OCI-C5x cells, without rucaparib
# [42] = at 0.0195 µM, OCI-P5x cells, with rucaparib 20 µM, 100% = cells with rucaparib alone
# [43] = at 0.0195 µM, OCI-P5x cells, without rucaparib
# [44] = at 0.0781 µM, OCI-C5x cells, with rucaparib 10 µM, 100% = cells with rucaparib alone
# [45] = at 0.0781 µM, OCI-C5x cells, without rucaparib
smiles,measurement,setting,value
NC(=O)Nc1cc(-c2cccc(F)c2)sc1C(=O)N[C@H]1CCCNC1,viability,[1]; [14],44.5% (active)
same,viability,[1]; [15],73.5% (active)
same,viability,[1]; [16],48% (active)
same,viability,[1]; [17],30.6% (active)
same,viability,[1]; [18],26% (active)
same,viability,[1]; [19],21.6% (active)
same,viability,[1]; [20],33.5% (active)
same,viability,[1]; [21],20% (active)
same,viability,[1]; [22],13.7% (active)
same,viability,[1]; [23],9.05% (active)
same,viability,[1]; [24],13% (active)
same,viability,[1]; [25],8.94% (active)
same,viability,[1]; [26],6.86% (active)
same,viability,[1]; [27],3.71% (active)
CCNC(=O)c1noc(-c2cc(C(C)C)c(O)cc2O)c1-c1ccc(CN2CCOCC2)cc1,AC50,[2],16.6 nM (active)
same,AC50,[3],105 nM (active)
same,AC50,[4],74.3 nM (active)
same,AC50,[5],52.6 nM (active)
same,AC50,[6],33.2 nM (active)
same,AC50,[7],11.8 nM (active)
same,AC50,[8],4690 nM (active)
same,AC50,[9],20.9 nM (active)
same,outcome,[10],inactive
same,fold change,"[11]; stronger effect = lower value, cell number ratio, induced over uninduced",1.03 (inactive)
same,fold change,[11]; measured here: relative caspase fold change +Dox/-Dox,0.796
same,cell count,"[11]; measured here: total cells with miR-34 induction, stronger effect = lower value",1340
same,cell count,[11]; measured here: total cells without miR-34 induction,1290
same,SSMD,[12],2.25
same,cell count,[12],7410
same,plate-normalised HSF1 focus index,[12],1.08 (inactive)
same,z-score,"[13]; MELAS cybrid survival, CellTiter-Glo 48 h, stronger effect = higher value",2.88 (active)
same,z-score,"[13]; Rieske KO mouse fibroblast survival, CellTiter-Glo 72 h",0.0253
same,viability,[1]; [28],136% (inactive)
same,viability,[1]; [29],129% (inactive)
same,viability,[1]; [30],98% (active)
same,viability,[1]; [31],112% (inactive)
same,viability,[1]; [32],131% (inactive)
same,viability,[1]; [33],137% (inactive)
same,viability,[1]; [34],69.1% (active)
same,viability,[1]; [35],97.9% (active)
same,viability,[1]; [36],29.2% (active)
same,viability,[1]; [37],12.3% (active)
same,viability,[1]; [38],13.9% (active)
same,viability,[1]; [39],5.95% (active)
same,viability,[1]; [40],9.68% (active)
same,viability,[1]; [41],9.96% (active)
same,viability,[1]; [42],6.4% (active)
same,viability,[1]; [43],4.69% (active)
same,viability,[1]; [44],9.48% (active)
same,viability,[1]; [45],9.56% (active)
same,viability,[1]; [14],6.42% (active)
same,viability,[1]; [15],4.47% (active)
same,viability,[1]; [16],8.98% (active)
same,viability,[1]; [17],9.43% (active)
same,viability,[1]; [18],5.55% (active)
same,viability,[1]; [19],3.94% (active)
same,viability,[1]; [20],10.6% (active)
same,viability,[1]; [21],9.54% (active)
same,viability,[1]; [22],4.83% (active)
same,viability,[1]; [23],3.83% (active)
same,viability,[1]; [24],9.11% (active)
same,viability,[1]; [25],9.15% (active)
same,viability,[1]; [26],3.61% (active)
same,viability,[1]; [27],2.59% (active)
Cc1nc(Nc2n[nH]c3c2CN(C(=O)N[C@H](CN(C)C)c2ccccc2)C3(C)C)c2sccc2n1,AC50,[2],3720 nM (active)
same,AC50,[3],10500 nM (active)
same,AC50,[4],2090 nM (active)
same,AC50,[5],2960 nM (active)
same,AC50,[6],1180 nM (active)
same,AC50,[7],2090 nM (active)
same,AC50,[8],8330 nM (active)
same,AC50,[9],2950 nM (active)
same,IC50,[10],4170 nM (active)
same,viability,[1]; [28],107% (inactive)
same,viability,[1]; [29],125% (inactive)
same,viability,[1]; [30],108% (inactive)
same,viability,[1]; [31],104% (inactive)
same,viability,[1]; [32],112% (inactive)
same,viability,[1]; [33],126% (inactive)
same,viability,[1]; [34],102% (inactive)
same,viability,[1]; [35],108% (inactive)
same,viability,[1]; [36],106% (inactive)
same,viability,[1]; [37],106% (inactive)
same,viability,[1]; [38],85.5% (active)
same,viability,[1]; [39],84.6% (active)
same,viability,[1]; [40],107% (inactive)
same,viability,[1]; [41],66.6% (active)
same,viability,[1]; [42],68.4% (active)
same,viability,[1]; [43],66.2% (active)
same,viability,[1]; [44],90.6% (active)
same,viability,[1]; [45],73.2% (active)
same,viability,[1]; [14],59.9% (active)
same,viability,[1]; [15],60.2% (active)
same,viability,[1]; [16],101% (inactive)
same,viability,[1]; [17],88% (active)
same,viability,[1]; [18],44.2% (active)
same,viability,[1]; [19],48.5% (active)
same,viability,[1]; [20],85.2% (active)
same,viability,[1]; [21],95.2% (active)
same,viability,[1]; [22],24.7% (active)
same,viability,[1]; [23],39.9% (active)
same,viability,[1]; [24],8.03% (active)
same,viability,[1]; [25],10.2% (active)
same,viability,[1]; [26],8.49% (active)
same,viability,[1]; [27],4.16% (active)
